The panel holds about 79,000 compounds, 15% with a hit somewhere; the sample as a whole holds those more often. Active and inactive are the calls of the source. Rule as the data show it: active = growth inhibition above about 70%; inactive = the rest.
Legend:
[1] = NCI Yeast Anticancer Drug Screen. Data for the rad52 strain (AID 147);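 also: 0% = growth of vehicle-treated control cultures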; settings: S. cerevisiae rad52 mutant growth inhibition, stronger effect = higher value
How it was run: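 Measured: yeast growth inhibition. System: strain with a defined DNA damage repair alteration. Reference: vehicle-treated control cultures.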

[2] = NCI Yeast Anticancer Drug Screen. Data for the rad50EPP+ strain (AID 151);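 also: 0% = growth of vehicle-treated control cultures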; settings: S. cerevisiae rad50 mutant strain, stronger effect = higher value
How it was run: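 One strain with a rad50 alteration (rad50EPP+) was compound-treated, its growth then compared to that of vehicle controls.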

[3] = NCI Yeast Anticancer Drug Screen. Data for the mgt1 strain (AID 153); settings: S. cerevisiae mgt1 mutant growth inhibition, stronger effect = higher value
How it was run: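 After exposure of the mgt1 yeast mutant to compound, growth was measured and reported as inhibition compared with vehicle controls.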

[4] = NCI Yeast Anticancer Drug Screen. Data for the rad50 strain (AID 155);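 also: 0% = growth of vehicle-only cultures of the same strain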; settings: S. cerevisiae rad50 strain growth inhibition, stronger effect = higher value
How it was run: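 A DNA repair-deficient yeast mutant serves as the test organism; compound-induced growth inhibition is calculated against vehicle-treated cells.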

[5] = NCI Yeast Anticancer Drug Screen. Data for the mec2-1 strain (AID 157); settings: S. cerevisiae mec2-1 strain, stronger effect = higher value
How it was run: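 Test agents were screened against the mec2-1 yeast strain, with defined DNA repair or cell cycle alteration. Growth was scored as inhibition against vehicle-only controls.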

[6] = NCI Yeast Anticancer Drug Screen. Data for the rad14 strain (AID 159);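 also: 0% = growth of vehicle-treated control cultures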; settings: S. cerevisiae rad14 strain growth inhibition, stronger effect = higher value
How it was run: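 Vehicle-treated cultures served as the baseline for growth inhibition of a DNA repair-mutant yeast strain exposed to each compound.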

[7] = NCI Yeast Anticancer Drug Screen. Data for the sgs1 mgt1 strain (AID 161);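 also: 0% = growth of cultures given vehicle only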; settings: S. cerevisiae sgs1 mgt1 strain, stronger effect = higher value
How it was run: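 Test agents were incubated with a DNA-repair-mutant yeast strain. Growth was then read and compared against vehicle-treated controls.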

[8] = NCI Yeast Anticancer Drug Screen. Data for the CLN2oe strain (AID 163);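 also: 0% = growth of vehicle-only control cultures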; settings: S. cerevisiae CLN2oe strain, stronger effect = higher value
How it was run: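 Here, growth inhibition in a cell-cycle-altered yeast strain after compound exposure was quantified against vehicle control growth.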

[9] = NCI Yeast Anticancer Drug Screen. Data for the cln2 rad14 strain (AID 165);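 also: 0% = growth equal to vehicle treated cultures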; settings: S. cerevisiae cln2 rad14 strain, stronger effect = higher value
How it was run: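 Growth of compound-exposed yeast (cln2 rad14 genotype) measured and expressed as inhibition relative to vehicle.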

[10] = NCI Yeast Anticancer Drug Screen. Data for the bub3 strain (AID 167); settings: S. cerevisiae bub3 mutant strain, stronger effect = higher value
How it was run: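 Inhibition values come from growth of compound-treated mutant yeast normalised to vehicle-treated controls.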

[11] = NCI Yeast Anticancer Drug Screen. Data for the wt2 strain (AID 169);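 also: 0% = growth of vehicle-treated yeast cultures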; settings: S. cerevisiae wt2 strain growth inhibition, stronger effect = higher value
How it was run: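 Genetically defined yeast strains from a DNA-repair/cell-cycle panel were used. Compound-exposed yeast growth was measured, and the inhibition was calculated relative to vehicle treatment.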

[12] = NCI Yeast Anticancer Drug Screen. Data for the mlh1 strain (AID 171);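 also: 0% = growth of vehicle-treated control cultures of the same strain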; settings: S. cerevisiae mlh1 strain growth inhibition, stronger effect = higher value
How it was run: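 Here the genetically defined yeast mutant is grown with each compound, and the extent to which its growth falls below that of vehicle-exposed cells is reported.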

[13] = NCI Yeast Anticancer Drug Screen. Data for the sgs1 strain (AID 173);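 also: 0% = growth of vehicle-only control cultures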; settings: S. cerevisiae sgs1 mutant, stronger effect = higher value
How it was run: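 Relative growth inhibition, referenced to vehicle, was determined in a yeast strain with a defined alteration affecting DNA damage repair or cell cycle control after compound exposure.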

[14] = NCI Yeast Anticancer Drug Screen. Data for the mlh1 rad18 strain (AID 175); settings: S. cerevisiae mlh1 rad18 strain growth inhibition, stronger effect = higher value
How it was run: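 In this whole-cell yeast screen, a strain with altered DNA damage repair is challenged with compound, and its growth is measured against matched vehicle-treated controls.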

[15] = NCI Yeast Anticancer Drug Screen. Data for the rad18 strain (AID 177); settings: S. cerevisiae rad18 mutant growth inhibition, stronger effect = higher value
How it was run: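 Screen uses a yeast strain with a defined lesion in DNA damage repair; compound effect is read as loss of growth compared to untreated vehicle cultures.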

[16] = NCI Yeast Anticancer Drug Screen. Data for the wt1 strain (AID 149);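 also: 0% = growth of vehicle-treated wt1 cultures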; settings: S. cerevisiae wt1 strain (SPY 50644) growth inhibition, stronger effect = higher value
How it was run: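 Vehicle-normalised growth inhibition; strain wt1; compound exposure.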

[17] = at 5.0 µM (retest, dose inferred, filed as 0.5)
[18] = at 50.0 µM (retest, dose inferred, filed as 5.0)

Measured: growth inhibition

CN(C)CCNCCCNc1c2ccccc2nc2cccc([N+](=O)[O-])c12
inactive: [1]; at 1.2 µM 23% | [1]; at 3.7 µM 46% | [2]; at 1.2 µM 9% | [2]; at 3.7 µM 26% | [2]; at 11.0 µM 69% | [3]; at 1.2 µM 4% | [3]; at 3.7 µM 18% | [3]; at 11.0 µM 20% | [3]; at 33.0 µM 26% | [3]; at 100.0 µM 58% | [4]; at 1.2 µM 9% | [4]; at 3.7 µM 39% | [4]; [17] 17% | [4]; at 11.0 µM 61% | [5]; at 1.2 µM 22% | [5]; at 3.7 µM 18% | [5]; [17] 17% | [5]; at 11.0 µM 50% | [6]; at 1.2 µM -2% | [6]; at 3.7 µM 46% | [8]; at 1.2 µM -2% | [8]; at 3.7 µM -4% | [8]; at 11.0 µM 2% | [8]; at 33.0 µM 22% | [10]; at 1.2 µM -5% | [10]; at 3.7 µM -11% | [10]; [17] -12% | [10]; at 11.0 µM -11% | [10]; at 33.0 µM 6% | [10]; at 50.0 µM -3.8% | [11]; at 1.2 µM 0% | [11]; at 3.7 µM 1% | [11]; at 11.0 µM 11% | [11]; at 33.0 µM 33% | [12]; at 1.2 µM 5% | [12]; at 3.7 µM 18% | [12]; at 11.0 µM 25% | [12]; at 33.0 µM 46% | [13]; at 1.2 µM 31% | [13]; at 3.7 µM 58%
active: [1]; at 11.0 µM 80% | [1]; at 33.0 µM 89% | [1]; at 100.0 µM 94% | [2]; at 33.0 µM 90% | [2]; at 100.0 µM 95% | [4]; at 33.0 µM 88% | [4]; [18] 93% | [4]; at 50.0 µM 80.8% | [4]; at 100.0 µM 94% | [5]; at 33.0 µM 91% | [5]; [18] 98% | [5]; at 50.0 µM 78.7% | [5]; at 100.0 µM 95% | [6]; at 11.0 µM 92% | [6]; at 33.0 µM 97% | [6]; at 100.0 µM 97% | [7]; [17] 73% | [7]; [18] 95% | [7]; at 50.0 µM 79.7% | [8]; at 100.0 µM 81% | [9]; [17] 80% | [9]; [18] 97% | [9]; at 50.0 µM 97.5% | [10]; [18] 72% | [10]; at 100.0 µM 80% | [11]; at 100.0 µM 91% | [12]; at 100.0 µM 74% | [13]; at 11.0 µM 76% | [13]; at 33.0 µM 84% | [13]; at 100.0 µM 89% | [14]; [17] 73% | [14]; [18] 97% | [14]; at 50.0 µM 88.7% | [15]; at 1.2 µM 88% | [15]; at 3.7 µM 94% | [15]; at 11.0 µM 96% | [15]; at 33.0 µM 96% | [15]; at 100.0 µM 96%

COc1ccc(-c2cc(-c3cc(C)cc(Cl)c3O)nc3[nH]c(=S)[nH]c(=S)c23)cc1
active: [1]; at 100.0 µM 72% | [3]; at 100.0 µM 94% | [4]; [18] 96% | [4]; at 50.0 µM 75.1% | [5]; at 50.0 µM 82.6%
inactive: [1]; at 1.2 µM 1% | [1]; at 3.7 µM 4% | [1]; at 11.0 µM 6% | [1]; at 33.0 µM 15% | [16]; at 1.2 µM 0% | [16]; at 3.7 µM -1% | [16]; at 11.0 µM 0% | [16]; at 33.0 µM 1% | [16]; at 100.0 µM 35% | [3]; at 1.2 µM -1% | [3]; at 3.7 µM -2% | [3]; at 11.0 µM -3% | [3]; at 33.0 µM 25% | [4]; at 1.2 µM 3% | [4]; at 3.7 µM 5% | [4]; [17] -32% | [4]; at 11.0 µM 6% | [4]; at 33.0 µM 11% | [4]; at 100.0 µM 57% | [5]; at 1.2 µM 0% | [5]; at 3.7 µM 0% | [5]; [17] 2% | [5]; at 11.0 µM -2% | [5]; at 33.0 µM 2% | [5]; [18] 62%
